Residue numbers refer to the chain shown, from its start.
Experiments:
Assay in all cases: protein-binding microarray (PBM); PBM: ~300 nM protein, 6 mM HEPES pH 7.8, 80 mM KCl, 0.5 mM EDTA, 0.5 mM EGTA, 6% glycerol, 35 ng/ul poly-dIdC, 1% milk, 1 h, room temperature; Ap Aiptasia and Nv Nematostella (sea anemones) / Co Capsaspora / Aq Amphimedon (sponge) / Dm Drosophila / Hu human; RHD is the Rel homology domain; high values mean tight binding
Settings in all cases: dsDNA, one strand shown
[1] = molecular target: T1, GST-Ap-NF-kB RHD (Exaiptasia pallida (Aiptasia), UniProt A0A913YAJ5 2-422)
T1 sequence: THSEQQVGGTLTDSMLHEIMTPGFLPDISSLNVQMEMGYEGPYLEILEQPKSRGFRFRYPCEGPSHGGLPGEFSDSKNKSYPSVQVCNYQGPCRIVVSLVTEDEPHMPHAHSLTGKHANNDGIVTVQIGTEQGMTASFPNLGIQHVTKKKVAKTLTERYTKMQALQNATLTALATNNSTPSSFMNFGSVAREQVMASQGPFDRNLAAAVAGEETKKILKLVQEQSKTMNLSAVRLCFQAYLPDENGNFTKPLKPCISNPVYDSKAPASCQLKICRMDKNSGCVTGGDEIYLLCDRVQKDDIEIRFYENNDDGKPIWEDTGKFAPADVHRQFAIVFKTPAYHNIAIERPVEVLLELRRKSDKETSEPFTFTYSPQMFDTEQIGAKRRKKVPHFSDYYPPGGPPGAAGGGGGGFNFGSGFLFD

[2] = molecular target: T2, GST-Nv-NF-kB (Cys allele) (Nematostella vectensis, UniProt E5G601 2-411)
T2 sequence: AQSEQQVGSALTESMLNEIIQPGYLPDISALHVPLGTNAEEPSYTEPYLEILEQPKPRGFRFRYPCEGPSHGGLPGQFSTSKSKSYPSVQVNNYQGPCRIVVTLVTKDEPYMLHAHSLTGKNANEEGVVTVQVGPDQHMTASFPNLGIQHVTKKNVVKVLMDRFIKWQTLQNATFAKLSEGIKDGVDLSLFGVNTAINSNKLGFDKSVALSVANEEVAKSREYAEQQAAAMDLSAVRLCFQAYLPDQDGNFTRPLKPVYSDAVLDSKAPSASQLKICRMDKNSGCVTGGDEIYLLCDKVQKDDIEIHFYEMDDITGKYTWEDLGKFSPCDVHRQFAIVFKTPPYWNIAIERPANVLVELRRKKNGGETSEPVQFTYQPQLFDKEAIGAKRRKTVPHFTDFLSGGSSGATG

[3] = molecular target: T3, GST-Nv-NF-kB (Ser allele) (Nematostella vectensis, UniProt A7UNT2 2-411)
T3 sequence: T2 sequence with Q21R, C66S, S207N, E215Q, V217A, E225K, A268E, D399E

[4] = molecular target: T4, GST-Co-NF-kB (Capsaspora owczarzaki, UniProt F1ARL5 200-546)
T4 sequence: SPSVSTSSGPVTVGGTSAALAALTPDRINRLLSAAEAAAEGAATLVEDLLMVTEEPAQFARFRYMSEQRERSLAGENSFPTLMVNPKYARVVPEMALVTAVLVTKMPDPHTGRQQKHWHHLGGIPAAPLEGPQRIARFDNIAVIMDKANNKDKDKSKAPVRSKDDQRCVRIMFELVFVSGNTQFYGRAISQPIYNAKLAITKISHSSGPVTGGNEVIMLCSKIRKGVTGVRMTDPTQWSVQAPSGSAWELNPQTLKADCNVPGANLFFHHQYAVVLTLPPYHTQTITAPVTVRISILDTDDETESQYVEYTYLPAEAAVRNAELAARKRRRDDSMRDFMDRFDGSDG

[5] = molecular target: T5, GST-Dm-Relish (Drosophila melanogaster, UniProt Q94527 99-473)
T5 sequence: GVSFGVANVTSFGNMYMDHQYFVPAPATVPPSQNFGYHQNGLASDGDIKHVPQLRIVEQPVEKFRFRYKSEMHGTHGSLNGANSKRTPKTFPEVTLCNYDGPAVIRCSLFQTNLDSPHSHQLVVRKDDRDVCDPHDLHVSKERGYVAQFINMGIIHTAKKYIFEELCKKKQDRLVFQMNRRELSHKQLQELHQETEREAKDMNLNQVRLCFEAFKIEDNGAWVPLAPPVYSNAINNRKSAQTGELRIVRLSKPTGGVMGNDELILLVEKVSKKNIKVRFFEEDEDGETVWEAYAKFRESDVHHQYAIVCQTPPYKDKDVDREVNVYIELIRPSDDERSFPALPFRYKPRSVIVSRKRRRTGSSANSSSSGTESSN

[6] = molecular target: T6, GST-Aq-NF-kB (Amphimedon queenslandica, UniProt A9Y5G7 2-389)
T6 sequence: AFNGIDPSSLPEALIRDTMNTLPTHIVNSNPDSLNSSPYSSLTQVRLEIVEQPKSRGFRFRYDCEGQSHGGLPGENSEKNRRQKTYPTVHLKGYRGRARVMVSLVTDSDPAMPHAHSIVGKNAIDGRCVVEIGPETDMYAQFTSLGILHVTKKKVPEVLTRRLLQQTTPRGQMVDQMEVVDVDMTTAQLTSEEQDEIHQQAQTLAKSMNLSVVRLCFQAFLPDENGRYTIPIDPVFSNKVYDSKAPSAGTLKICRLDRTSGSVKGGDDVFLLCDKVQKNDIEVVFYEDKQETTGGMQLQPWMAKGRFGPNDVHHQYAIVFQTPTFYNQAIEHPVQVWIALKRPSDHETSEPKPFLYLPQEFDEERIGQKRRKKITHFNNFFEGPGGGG

[7] = molecular target: GST-Hu-p50 (Homo sapiens, UniProt P19838 7-356)
Sequence of GST-Hu-p50 (P19838 7-356): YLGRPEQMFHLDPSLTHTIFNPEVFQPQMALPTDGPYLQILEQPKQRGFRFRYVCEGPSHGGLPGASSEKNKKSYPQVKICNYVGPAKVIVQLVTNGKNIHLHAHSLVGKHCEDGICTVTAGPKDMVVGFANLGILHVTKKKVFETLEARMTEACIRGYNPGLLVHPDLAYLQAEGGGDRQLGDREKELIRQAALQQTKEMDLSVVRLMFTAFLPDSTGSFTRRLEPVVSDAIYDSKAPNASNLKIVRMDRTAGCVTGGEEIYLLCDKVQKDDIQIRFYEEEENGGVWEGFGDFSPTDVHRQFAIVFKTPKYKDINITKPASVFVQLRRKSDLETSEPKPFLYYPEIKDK

Sequence	binding signal [1] [z-score]	binding signal [2] [z-score]	binding signal [3] [z-score]	binding signal [4] [z-score]	binding signal [5] [z-score]	binding signal [6] [z-score]	binding signal [7] [z-score]
CCGATTAACATCAAATATTCCCCTGATGTTAATCGGGTCTTGATTCGCTTGACGCTGCTG	8.25	10.7	11	10.1	7.22	8.12	6.65
CCGATTAACATCAGGGGAAAGGATGATGTTAATCGGGTCTTGATTCGCTTGACGCTGCTG	4.44	5.7	6.71	4.77	1.2	4.14	3.87
CCGATTAACATCAGGGGTAATTATGATGTTAATCGGGTCTTGATTCGCTTGACGCTGCTG	3.8	4.02	4.62	6.05	2.03	3.96	4.51
CCGATTAACATCAGGGGACTTTATGATGTTAATCGGGTCTTGATTCGCTTGACGCTGCTG	7.86	8.29	7.92	3.64	8.18	7.13	6.72
CCGATTAACATCAGGGGGAAACATGATGTTAATCGGGTCTTGATTCGCTTGACGCTGCTG	6.11	7.08	9.19	10.9	3.99	5.49	6.58
CCGATTAACATCACTACCCCCCCTGATGTTAATCGGGTCTTGATTCGCTTGACGCTGCTG	3.87	3.41	2.74	5.59	3.94	3.4	3.52
CCGATTAACATCAAGGGGAATAATGATGTTAATCGGGTCTTGATTCGCTTGACGCTGCTG	5.34	8.01	8.1	7.2	4.17	5.64	5.62
CCGATTAACATCAGGGCATCCCCTGATGTTAATCGGGTCTTGATTCGCTTGACGCTGCTG	7.7	8.03	5.95	2.46	9.13	8.18	5.52
CCGATTAACATCAACATTACCCCTGATGTTAATCGGGTCTTGATTCGCTTGACGCTGCTG	2.39	2.88	3.43	4.07	1.42	2.86	3.24
CCGATTAACATCAGAATTCCCGATGATGTTAATCGGGTCTTGATTCGCTTGACGCTGCTG	3.78	4.69	4.3	3.92	2.59	3.28	3.21
CCGATTAACATCAAGAAATTCCCTGATGTTAATCGGGTCTTGATTCGCTTGACGCTGCTG	5.84	8.19	8.01	4.57	5.32	6.81	5.84
CCGATTAACATCAAATTTCCCAGTGATGTTAATCGGGTCTTGATTCGCTTGACGCTGCTG	2.47	3.48	3.63	4.39	2.71	3.48	3.07

Source: publication PMC5700166
